Bioassay records deposited in PubChem BioAssay by National Center for Advancing Translational Sciences (NCATS).
AMA1-RON2 inh: AMA1-RON2 (P. falciparum) interaction inhibition. AlphaScreen AMA1-biotinylated RON2 peptide binding. 0.2% of 360,000 active. Potency, µM (series often up to 58.2 µM), most hits filed as inhibitors; note: nearly all actives have a fitted effect of over 45% in size
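AMA1 (3D7) with his tag at 25 nM final met compounds first, then biotinylated RON2 peptide at 25 nM; detection used donor plus acceptor beads, 10 µg/mL apiece, read by AlphaScreen after 30 min at room temperature.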
HCV inh: blocks hepatitis C virus | 3.4% of 340,000 active | Huh7.5.1 HCVcc-Cre infection, luciferase reporter, 44 h | Potency, µM (top dose mostly 41.8 µM), usual class: inhibitors
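Whole-lifecycle infectious HCVcc-Cre system; cells 1,000/well, compound then virus (~0.5 moi) added 4 h after plating, 44 h culture. Luciferase read 15 sec following 15 min substrate incubation, room temp.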
Pf growth 96h: P. falciparum growth inhibition at 96 hour, primary screen for plastid delayed-death inhibitors. Potency, µM (series often up to 28.7 µM), usual class: inhibitors. P. falciparum luciferase reporter growth, 96 h. 6.9% of 320,000 active. AID 504834
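Erythrocytes infected with luciferase-expressing P. falciparum were dispensed at 2% hematocrit and 0.05% parasitemia (final), then incubated with compounds 96 hours at 37 C in 5% CO2. Luminescence after detection reagent addition reported growth.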
Pf growth 48h: inhibits P. falciparum growth in the first generation, 48 h. P. falciparum luciferase growth in erythrocytes, 48 h. Potency, µM (doses to about 28.7 µM), hits mostly inhibitors. 5.9% of 310,000 active. AID 504832
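Luciferase-expressing parasites in RBCs, 2% Hct / 0.1% parasitemia final; RPMI 1640 + 0.5% Albumax; 37 C, 5% CO2, one generation; luminescence read-out, lower signal = inhibition.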
Numbers stand for hits; n = inactive; u = inconclusive; x = no result given; [ ] = dose if it differs, or a comment. Compounds with a hit are over-represented: about 11% of the library has one in this group of screens. Calls come from the whole dose curve; as a rule, active = well fitted curve in the direction sought with a large enough effect; inconclusive = small, poorly fitted or top-dose-only effect, or another doubt; inactive = no such curve, though single readings can be large; an effect the other way counts as inactive or inconclusive.

SMILES | AMA1-RON2 inh | HCV inh | Pf growth 96h | Pf growth 48h
O=C(CCc1nnc(CCCc2ccccc2)o1)NCCc1ccccc1 | n | n | n | n
CCN(C)c1ccc(/C=N\n2nnnc2N)cc1 | n | n | 2.6µM | n
O=C(CCl)N(c1ccc(Cl)cc1)c1c[nH]c2ccccc12 | n | 2.5µM | x | 2.3µM
CC1CCN(CCCCOc2ccc(C(C)(C)C)cc2)CC1 | u | u | u | n
O=C(O)C1CC=CCC1C(=O)Nc1cccnc1 (centres undefined) | n | n | n | 9.28µM
Cc1cccc(C(=O)Oc2ccc(/C=N/NC(=O)c3ccncc3)cc2)c1 | n | n | 12µM | 12µM
O=C(c1oc2ccccc2c1CSCc1ccccc1)N1CCN(c2ncccn2)CC1 | n | 11µM | n | u
CC(Cc1n[nH]c(=S)n1N)c1ccccc1 (centres undefined) | n | n | n | n
CCOC(=O)CCCCCC(=O)Nc1ccc2c(c1)C(=O)N([C@@H](C)CO)C[C@@H](C)[C@H](CN(C)S(=O)(=O)c1cccs1)OCCCC[C@H](C)O2 | n | x | x | x
Cc1ccc(NC(=O)C(C)N2CCCC2)cc1Cl (centres undefined) | n | n | n | n[5.75 µM]
COc1cc(C(=O)Nc2ccc(S(=O)(=O)N3CCCCC3)cc2)ccc1OCC(=O)N1CCOCC1 | n[11.6 µM] | n | x | x
N#CC1=C(N)Oc2cc(N)ccc2C1c1ccc(F)cc1 (centres undefined) | n | u | x | n
Cc1ccc(NC(=O)N2CCCCC2)cc1NC(=O)N1CCCCC1 | n | n | n | u
COc1ccc(Nc2nc3[nH]c(=O)cc(O)c3s2)cc1 | n | n | u | u
Cc1ccc(C(C)NC(=S)NCc2ccc(F)cc2)c(C)c1 (centres undefined) | n | u | n | u
Cc1cc(NC(=O)CN2CCc3ccccc3C2)nc2c1c(=O)oc1ccccc12 | n | n | u | 10.4µM
CC1Sc2ccc(S(=O)(=O)N3CCC(C(=O)NCC(C)c4ccccc4)CC3)cc2NC1=O (centres undefined) | n | 11µM | n | u
CCOc1ccc(S(=O)(=O)N2CCC(C(=O)NC3CC3)CC2)cc1Cl | n | n | n | u
COc1cc(/C=C/C(=O)c2ccc(NS(=O)(=O)c3ccc(C)cc3)cc2)ccc1OC(F)F | n[2.32 µM] | 35µM | u | 15µM
Cc1cc2nc(-c3ccc(SCC(=O)N4CCc5ccccc54)nc3)[nH]c2cc1C | u | 5.01µM | u | u
Cc1ccc(C(CNC(=O)c2ccc(Br)o2)N2CCN(C)CC2)cc1 (centres undefined) | n | n | n | n
Cc1ccc(CCNC(=O)C2CCN(S(=O)(=O)c3ccc4c(c3)NC(=O)C(C)S4)CC2)cc1 (centres undefined) | n | 6.3µM | u | u
COc1cccc(NC(=O)Cn2c(=O)n(-c3cc(OC)c(OC)c(OC)c3)c(=O)c3ccccc32)c1 | n | n | u | 10µM
CC(C)C[C@@H]1NC(=O)[C@H](C(C)C)NC(=O)c2cc([N+](=O)[O-])cc(I)c2NCC[C@@H](C(N)=O)NC1=O | n | n | 2.1µM | u
Cc1ccc2[nH]c(C(=O)N3CCN(C(c4ccccc4)c4ccccc4)CC3)cc2c1 | n | n | u | 2.6µM
SMILES | AMA1-RON2 inh | HCV inh | Pf growth 96h | Pf growth 48h
O=C(O)c1ccc(COc2ccc3ccccc3c2/C=C2/NC(=O)N(c3ccccc3)C2=O)cc1 | n | n | u | 5.9µM
COC(=O)[C@@]12CCCCN1[C@H](c1ccc(-c3cccc(Cl)c3)cc1)[C@H]1C(=O)N(C)C(=O)[C@H]12 | n | n | u | u
COCCn1nnnc1C(c1cc2ccc(C)cc2[nH]c1=O)N(Cc1ccco1)Cc1cccs1 (centres undefined) | n | n | n | x
CC1CCCCN1C(=O)CN(C)S(=O)(=O)c1cccc2nsnc12 (centres undefined) | n | n | n | n
CCOC(=O)c1cc(C)n(-c2ccccc2)c1C | u | n | n | n
O=C(c1ccc(C(F)(F)F)cc1)N1CCC(=O)N(C(COCc2ccccc2)Cc2ccccc2)CC1 (centres undefined) | n | n[8.37 µM] | 8.28µM | u
CCCNC(=O)NC(=O)COC(=O)c1ccc(OC)c(S(=O)(=O)N2CCCc3ccccc32)c1 | n | n | n | x
COc1ccc([N+](=O)[O-])cc1/C=N/NC(=O)Cc1ccccc1 | n | u | n | n
CCOC(=O)c1c(C)oc2c1c(C(c1cccnc1)N1CCN(C)CC1)c(O)c1ccccc12 (centres undefined) | x | 11µM | n | n
COc1cc(/C=N/n2nnnc2N)ccc1OC(C)=O | n | n | n | n
Cc1cc(NC(=O)C2CC=CCC2C(=O)O)ccc1NC(=O)c1ccccc1 (centres undefined) | n | n | 9.28µM | u
